# Test results published in the supplement of paper PMC3545927.
# The list shows a part of the results. No count for the full screen is at hand.
# Target: furin, P09958
# Assay: furin cleavage Z-score vs untreated control; higher = more cleavage, active = 3.5 or more, inactive = 1 or less, 8 variable residues between constant flanks
# Method in brief: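 Furin cleavage was scored on 8-mer peptides joined to a cDNA oligonucleotide and bound to magnetic beads at the N-terminus. Digestion with purified furin (1:10 enzyme:substrate, 0.01 ml, 50 mM HEPES pH 7.5, CaCl2, NaCl) lasted 7.5, 15 or 30 min. Freed DNA was tagged with adapters by PCR, sequenced and counted; the cleavage Z-score is the lowess-adjusted log count versus furin-free reactions, scaled by median absolute deviation.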
# furin, P09958, sequence (P09958 whole entry): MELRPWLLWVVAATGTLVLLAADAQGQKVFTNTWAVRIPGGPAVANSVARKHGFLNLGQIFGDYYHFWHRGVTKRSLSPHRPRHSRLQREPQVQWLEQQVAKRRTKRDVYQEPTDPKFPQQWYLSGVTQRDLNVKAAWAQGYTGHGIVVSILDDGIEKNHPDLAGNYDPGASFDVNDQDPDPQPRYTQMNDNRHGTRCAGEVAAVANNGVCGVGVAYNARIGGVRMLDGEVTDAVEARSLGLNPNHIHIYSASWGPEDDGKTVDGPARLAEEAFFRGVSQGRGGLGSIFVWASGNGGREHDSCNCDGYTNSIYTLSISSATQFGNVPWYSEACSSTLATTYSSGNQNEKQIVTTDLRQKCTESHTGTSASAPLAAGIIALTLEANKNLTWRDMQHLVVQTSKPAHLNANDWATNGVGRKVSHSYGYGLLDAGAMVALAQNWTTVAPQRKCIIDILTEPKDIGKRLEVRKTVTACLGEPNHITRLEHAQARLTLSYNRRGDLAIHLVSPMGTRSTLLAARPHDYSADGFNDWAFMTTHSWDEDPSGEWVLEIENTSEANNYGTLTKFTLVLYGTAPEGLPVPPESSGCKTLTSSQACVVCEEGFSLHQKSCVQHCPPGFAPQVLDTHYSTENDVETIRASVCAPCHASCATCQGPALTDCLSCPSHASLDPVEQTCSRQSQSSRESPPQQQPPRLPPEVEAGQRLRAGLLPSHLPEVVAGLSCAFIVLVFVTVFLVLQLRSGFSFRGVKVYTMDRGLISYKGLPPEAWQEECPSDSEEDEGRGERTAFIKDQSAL
Sequence,furin cleavage Z-score (7.5 min),furin cleavage Z-score (15 min),furin cleavage Z-score (30 min)
CALCGRYKRWAGNASASA [FS-49],9.62 (active),12 (active),10.7 (active)
CALIDRFKRWAGNASASA [FS-270],8.5 (active),9.49 (active),10.6 (active)
CAKIARHYRWAGNASASA [FS-1634],0.349 (inactive),0.374 (inactive),2.69
CALINTNGSWAGNASASA [HC367],1.08,-2.18 (inactive),0.0661 (inactive)
CAQHYRKKRWAGNASASA [FS-370],7.9 (active),8.78 (active),9.04 (active)
CAKEECSQHLAGNASASA [HC1674],0.0836 (inactive),-0.555 (inactive),1.98
CARYKRWRKHAGNASASA [FS-2112],4.44 (active),6.03 (active),5.36 (active)
CALETFWAKHAGNASASA [HC1039],-0.932 (inactive),-0.375 (inactive),0.0766 (inactive)
CARYKRHFKLAGNASASA [FS-2848],1.05,2.24,5.27 (active)
CARYKRPGLPAGNASASA [FS-2849],-0.56 (inactive),0.396 (inactive),1.9
CATMPCSGSWAGNASASA [HC1846],-0.28 (inactive),-1.3 (inactive),-0.468 (inactive)
CARARRFCRDAGNASASA [FS-2547],11.3 (active),11.2 (active),8.57 (active)
CARARRFAQIAGNASASA [FS-2644],1.75,2.84,5.09 (active)
CARARRHAADAGNASASA [FS-2648],12.4 (active),14.4 (active),8.89 (active)
CAGCGRICRDAGNASASA [FS-1455],1.57,3.73 (active),3.06
CARARRPHFDAGNASASA [FS-1848],-1.25 (inactive),-0.201 (inactive),0.259 (inactive)
CARARRFSGLAGNASASA [FS-1683],-0.486 (inactive),-0.258 (inactive),0.853 (inactive)
CAMSADLEVVAGNASASA [HC985],-0.119 (inactive),0.307 (inactive),-0.651 (inactive)
CALDCEIYGAAGNASASA [HC1592],-0.215 (inactive),-0.505 (inactive),-1.05 (inactive)
CAFNSSGCPEAGNASASA [HC384],-0.864 (inactive),-1.69 (inactive),-0.153 (inactive)
CAAILSPGALAGNASASA [HC1103],0.122 (inactive),-1.5 (inactive),-0.137 (inactive)
CAIMTCMSADAGNASASA [HC983],-1.36 (inactive),0.0813 (inactive),-2.62 (inactive)

Sequence,furin cleavage Z-score (7.5 min),furin cleavage Z-score (15 min),furin cleavage Z-score (30 min)
CADSHYQDVLAGNASASA [HC1401],-0.596 (inactive),-0.846 (inactive),0.188 (inactive)
CADPEVVTSTAGNASASA [HC2299],-0.751 (inactive),-0.261 (inactive),-0.557 (inactive)
CAEVVTSPWVAGNASASA [HC2219],-0.287 (inactive),-0.0163 (inactive),0.0529 (inactive)
CAEVKCHRPSAGNASASA [HC2354],0.191 (inactive),-0.204 (inactive),1.45
CARARRHSDGAGNASASA [FS-2480],6.39 (active),6.07 (active),5.39 (active)
CAKVVILDSFAGNASASA [HC1285],-0.496 (inactive),-1.22 (inactive),-0.351 (inactive)
CAKVLRSRRSAGNASASA [FS-1353],3.74 (active),4.72 (active),3.35
CAIALRLRRSAGNASASA [FS-32],1.01,0.68 (inactive),0.673 (inactive)
CAASRVSRRSAGNASASA [FS-979],5.49 (active),7.22 (active),5.62 (active)
CASPRDARRSAGNASASA [FS-1614],-1.33 (inactive),-1.24 (inactive),-1.6 (inactive)
CAHSRRSRRSAGNASASA [DV5],12.2 (active),12.3 (active),9.14 (active)
CAHPRRSRRSAGNASASA [FS-932],8.18 (active),9.38 (active),7.97 (active)
CAASRGNHVSAGNASASA [HC1122],1.32,0.577 (inactive),1.1
CAYPYRLWHYAGNASASA [HC466],-1.33 (inactive),-2.06 (inactive),0.263 (inactive)
CASTPCSTHLAGNASASA [HC2538],-0.715 (inactive),0.257 (inactive),-0.443 (inactive)
CAYCWHYPPKAGNASASA [HC403],1.04,0.468 (inactive),2.44
CAHSRTIKRSAGNASASA [FS-1632],5.07 (active),6.15 (active),6.19 (active)
CATTPCSYSWAGNASASA [HC1889],-2.07 (inactive),0.349 (inactive),1.53
CAGPRLGVRAAGNASASA [HC181],-1.03 (inactive),0.21 (inactive),-0.871 (inactive)
CAGFHRRARAAGNASASA [FS-239],4.46 (active),3.84 (active),4.12 (active)
CAGNEGCGWAAGNASASA [HC204],-0.525 (inactive),-0.206 (inactive),-0.116 (inactive)
CAGNRRRARAAGNASASA [FS-126],9.62 (active),8.76 (active),7.27 (active)
